This is part of a sample that, as a whole, favours compounds with a hit. Of some 83,000 tested, about 20% had one in any assay.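 Treatment: one concentration, 48 hours, 96-well format. Scoring: percent growth, with anything below 10 considered active.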 Unmarked numbers belong to inactive results. Active and inactive are the calls of the source.
What was measured:
Test in all cases: NCI-60 one-dose screen, 48 h (100 = growth as untreated, 0 = no growth, -100 = all killed)
Conditions in all cases: 10 µM unless noted
NCI-H23 lung = test system: NCI-H23 lung
HOP-62 NSCLC = test system: HOP-62 NSCLC
NCI-H460 lung = test system: NCI-H460 lung
HOP-92 NSCLC = test system: HOP-92 NSCLC
NCI-H522 lung = test system: NCI-H522 lung
A549/ATCC NSCLC = test system: A549/ATCC NSCLC
786-0 renal = test system: 786-0 renal
COLO 205 colon = test system: COLO 205 colon
DU-145 prostate = test system: DU-145 prostate
K-562 leukemia = test system: K-562 leukemia
MALME-3M melanoma = test system: MALME-3M melanoma
MDA-MB-231 breast = test system: MDA-MB-231 breast
RXF 393 renal = test system: RXF 393 renal
SF-268 CNS = test system: SF-268 CNS
SF-295 CNS = test system: SF-295 CNS
SF-539 CNS = test system: SF-539 CNS
UACC-257 melanoma = test system: UACC-257 melanoma
M14 melanoma = test system: M14 melanoma
HCT-15 colon = test system: HCT-15 colon

Row | Structure (SMILES) | growth (NCI-H23 lung) | growth (HOP-62 NSCLC) | growth (NCI-H460 lung) | growth (HOP-92 NSCLC) | growth (NCI-H522 lung) | growth (A549/ATCC NSCLC) | growth (786-0 renal) | growth (COLO 205 colon) | growth (DU-145 prostate) | growth (K-562 leukemia) | growth (MALME-3M melanoma) | growth (MDA-MB-231 breast) | growth (RXF 393 renal) | growth (SF-268 CNS) | growth (SF-295 CNS) | growth (SF-539 CNS) | growth (UACC-257 melanoma) | growth (M14 melanoma) | growth (HCT-15 colon)
1 | Cc1cc2c(c(C)c1Cl)C(=O)/C(=C/c1cccc([N+](=O)[O-])c1)O2 | 90.3% | 107% | 101% | 114% | 80.6% | 89.6% | 101% | 123% | 104% | 99.9% | 97.1% | 92.7% | 107% | 100% | 95.1% | 95% | 88.2% | 98.9% | 99.7%
2 | COc1cccc(/C=C/C(=O)c2c(C)nc3ccccc3c2/C=C/c2ccccc2)c1OC | 31.2% | 55.2% | 2.78% (active) | 60.7% | 3.88% (active) | 30.9% | 42.4% | 56.3% | 4.24% (active) | 9.13% (active) | 69.1% | 20.9% | 15.4% | 38.8% | 46.5% | 58.8% | 46.1% | 36.3% | 5.81% (active)
3 | CCCCNc1nc(NC(C)(C)C)nc(NC(C)(C)C)n1 | 47.9% | 84.1% | 82.5% | 48.6% | 52.8% | – | 48.2% | 63.5% | 74.6% | 20.8% | 87.3% | 72% | -7.69% (active) | 91.7% | -19.5% (active) | 51% | 81% | 57.5% | 57.6%
4 | COc1ccc(Cn2c(Br)c3c(c2Br)-c2nc(N)sc2CC3)cc1 | 57.3% | 35.5% | 15.7% | 58.5% | 2.16% (active) | 39.1% | 56.8% | 66.9% | 57% | 4.07% (active) | 21.9% | 37% | 16.3% | 45.2% | 70.3% | 39.9% | 70.4% | 13.9% | 29.9%
5 | O=C1c2cc(Cl)ccc2Oc2cc([N+](=O)[O-])ccc2N1c1ccc(F)cc1F | 94.1% | 87.8% | 93.2% | 98.9% | 49.9% | 66.7% | 93.6% | 96.5% | 89.8% | 78.8% | 103% | 83% | 89.6% | 72.9% | 94.6% | 96.7% | 91% | 99.2% | 86.9%
6 | COC(=O)/C(CCC=C(C)C)=C1\[C@@H](OC(C)=O)C[C@@]2(C)[C@H]1C[C@@H](O)[C@H]1[C@@]3(C)CC[C@H](NCCCNCCCCNCCCN)[C@@H](C)[C@@H]3CC[C@@]12C | 61.4% | 52.1% | 19.4% | 52.6% | 93.7% | 62.1% | 44.8% | 21.6% | 70.5% | 33.4% | 47.2% | 56% | 75.8% | 81.3% | 41.9% | 66% | 91.9% | 40% | 76.8%
7 | O=C(CN1C=NC2C(N3CCOCC3)=NC=NC21)c1ccc(Br)cc1 (stereo not drawn) | 99.2% | 103% | 99.9% | 106% | 87.2% | 103% | 103% | 112% | 107% | 106% | 104% | 105% | 103% | 98.9% | 97.9% | 100% | 105% | 107% | 101%
8 | O=C(Nc1ccc(Cl)cc1)c1cc2ccccc2cc1OP(=O)(O)O | -0.361% (active) | 32.3% | 14.2% | -24% (active) | 3.47% (active) | 16.4% | 20.6% | 98.9% | 24.9% | 27.1% | -16.3% (active) | 55.5% | – | 32% | -7.61% (active) | 32.1% | 15.7% | 31.9% | 23.2%
9 | CN=c1ccc2nc3ccc(N)cc3sc-2c1 | 13.3% | 29% | 27.6% | 53.5% | 10.5% | – | 48.8% | 1.63% (active) | 75.3% | 20.7% | -22.9% (active) | 7.68% (active) | 49.9% | 16.1% | -43.1% (active) | 12% | -19.3% (active) | 9.39% (active) | 30.3%
10 | COC(=O)/C(CCC=C(C)C)=C1\[C@@H](OC(C)=O)C[C@@]2(C)[C@H]1C[C@@H](O)[C@H]1[C@@]3(C)CC[C@H](NC(=O)c4cnccn4)[C@@H](C)[C@@H]3CC[C@@]12C | 103% | 102% | 109% | 100% | 89.6% | – | 92.2% | 110% | 93.7% | 85.5% | 100% | 96.5% | 107% | 94.8% | 103% | 105% | 110% | 99.8% | 96.3%
11 | C#CCn1cc(C=C2C(=O)NC(=O)NC2=O)c2cc(Cl)ccc21 | 90.5% | 95.5% | 63.1% | 88.7% | 71.7% | 96.1% | 106% | 123% | 87.6% | 82.6% | 98.4% | 86.2% | 72.3% | 81.1% | 92.6% | 82.5% | 94.6% | 85.1% | 82.8%
12 | Nc1nc(Nc2cccc(F)c2)nc2ccccc12 | 38.7% | 65.7% | 31.6% | -2.46% (active) | 51.5% | – | 46.5% | -54.1% (active) | 67.9% | 6.62% (active) | 57.2% | 43.7% | 42% | 77.3% | – | 54.3% | 12% | 22.9% | 33.4%
13 | Cc1ccc(CN2CCC(C(=O)Nc3ccc(-c4cc5ccccc5[nH]4)cc3)CC2)o1 | 69.6% | 97.9% | 27.9% | 36.8% | 72% | 33.7% | 38.4% | 83.4% | 60.2% | 3.08% (active) | 77.9% | 60.7% | 54.6% | 66.6% | 17.2% | 84.3% | 85.4% | 41.9% | 44.2%
14 | Cc1[nH]c2ccccc2c(=O)c1CC=C(Cl)Cl | 75.4% | -7.31% (active) | -74% (active) | 64.5% | 65.7% | 16.9% | -80.2% (active) | 35% | -22.5% (active) | -34.6% (active) | 82.4% | 34.1% | 63.9% | 39.6% | -86.8% (active) | 58% | 99.5% | 72.7% | 3.43% (active)
15 | NS(=O)(=O)c1ccc(CCN=C=S)cc1 | 32.7% | 101% | 56.7% | 23.4% | -69.8% (active) | 71.5% | 20.8% | -36.7% (active) | 6.92% (active) | 5.24% (active) | 40.9% | 15.6% | -36.3% (active) | 53.3% | 105% | 37.2% | 24.7% | 12.6% | 0.368% (active)
16 | CN1CCN(Cc2ccc(C(=O)Nc3cncc(C#Cc4cnc(N)c5ccccc45)c3)cc2C(F)(F)F)CC1 | -41.8% (active) | -48.4% (active) | -80.8% (active) | 45.2% | -54.3% (active) | -67.8% (active) | -82.1% (active) | -50.9% (active) | -87.2% (active) | -46% (active) | -86.9% (active) | -82.2% (active) | -81.5% (active) | -69.5% (active) | -82.7% (active) | -95.9% (active) | -75% (active) | -85.2% (active) | -37.6% (active)
